Hit rate of the full screen: of about 350,000 compounds, about 31,000 (8.9%) were called active. Another 15% or so got no clear call; they are omitted. Shown is part of a subset that was picked to be rich in actives. Where a call stands in place of a potency, no number is given. Values without a mark were called inactive. Calls come from the whole dose curve; as a rule, active = well fitted inhibition curve with a large enough effect; inconclusive = small, poorly fitted or top-dose-only effect; inactive = no such curve, though single readings can be large or run the other way.
Potency is the fitted concentration of half-maximal effect.

Histone-lysine N-methyltransferase EHMT2 (Homo sapiens), sequence (Q96KQ7 913-1193 limits assumed): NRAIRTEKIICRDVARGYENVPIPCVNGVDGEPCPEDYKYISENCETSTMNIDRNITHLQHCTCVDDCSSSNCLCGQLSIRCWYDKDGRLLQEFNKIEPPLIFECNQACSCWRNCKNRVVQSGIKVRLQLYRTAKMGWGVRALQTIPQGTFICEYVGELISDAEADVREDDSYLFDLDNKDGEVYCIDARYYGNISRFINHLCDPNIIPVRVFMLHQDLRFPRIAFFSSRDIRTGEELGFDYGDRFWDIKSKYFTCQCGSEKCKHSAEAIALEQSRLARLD

The target in the assay is Histone-lysine N-methyltransferase EHMT2 (Homo sapiens) (UniProt Q96KQ7). The experiment in a line: qHTS Assay for Inhibitors of Histone Lysine Methyltransferase G9a. Note: nearly all actives have a fitted effect of over 75% in size. The note with it: G9a H3K9 monomethylation, AlphaScreen, 2 h; series mostly up to 59 µM. Summed up:
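Methyltransferase reactions run at room temperature for 2 h (20 nM enzyme, 500 nM biotin-H3K9 peptide, 20 uM SAM) after a 15 min compound preincubation; product detected by AlphaScreen beads and anti-H3K9me1 antibody.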
For the molecule `COc1cc2ccccc2cc1C(=O)Nc1cccc(-c2nc3ccccc3o2)c1`, the Potency result is “inactive”.
With `CCOC(=O)c1c(NC(C)=O)c2c3c(sc2n1Cc1c(C)cc(C)cc1C)CCCC3`, the Potency result is “inactive”.
On the same count and under the same terms, the value for `COc1ccc(-c2cn[nH]c2-c2ccc(OC)cc2)cc1` was “inactive”; that for `CCOc1ccc(S(=O)(=O)N2CCC(C(=O)NCC(=O)Nc3cccc(Cl)c3C)CC2)cc1` was “inactive”; that for `COc1ccc(-n2ccn(CC(=O)Nc3ccc(C)c(C)c3)c(=O)c2=O)cc1OC` was “inactive”.
On the same count and under the same terms, the value for `COc1ccc(NC(=O)c2sccc2SCC#N)cc1` was 7.94 µM (active); that for `COc1cccc(-n2c(=O)c3c(C)c(C(=O)N(C)C)sc3n(Cc3cccc(C)c3)c2=O)c1` was “inactive”; that for `Cc1ccc2nc(-c3ccc(C)c(NC(=O)Cc4ccccc4)c3)oc2c1` was “inactive”.
The same measure, in the same setting: the value for `CC(C)(C)c1cc(P(=O)(c2ccccc2)c2ccccc2)ccc1O` was “inactive”; that for `CCN(CC)c1cc(NC2CCCCC2)c2c3c(onc13)-c1ccccc1C2=O` was 7.08 µM (active).
For `O=C(CN1CCC(O)(c2ccccc2)CC1)Nc1ccc2c(c1)OCCO2`, the Potency entry was “inactive”.
For the molecule `O=C(OCc1cc(=O)n2nc(C3CC3)sc2n1)c1ccccc1Cl`, the Potency entry was “inactive”.
With `Cc1cccc(C(=O)Nc2nnc(S(=O)(=O)N3CCCCCC3)s2)c1`, the activity, negative = inhibition is -0.38% [at 102 µM].
For the molecule `COc1ccccc1CNS(=O)(=O)c1cc(C(=O)NCc2ccccn2)c(Cl)cc1Cl`, the activity, negative = inhibition is -12.7% [at 102 µM].
Take `COc1ccccc1CNC(=O)CCCN1C(=O)NC2(CCCC2)C1=O`: the Potency result is “inactive”.
Turning to `O=C(NCCCc1ccccc1)c1ccc2c(c1)sc1nc(-c3ccc(F)cc3)cn12`, the Potency entry is “inactive”.
In the case of `CCCCN(C(=O)c1ccc2ccccc2c1)c1c(N)n(CCCC)c(=O)[nH]c1=O`, the Potency entry is “inactive”.
As for `O=C1Nc2ccccc2/C1=C/c1ccnc2ccccc12`, the activity, negative = inhibition is 3.63% [at 102 µM].
As to `CCOC(=O)C(C)n1cnc2c(nnn2-c2cccc(OC)c2)c1=O` (stereo not given), the Potency entry was “inactive”.
The same measure, in the same setting: the value for `CC(C)Cc1nnc(NC(=O)CCc2ccccc2)s1` was 35.5 µM (active).
The same measure, in the same setting: the value for `CN(C)/N=C/c1cc(Cl)cc([N+](=O)[O-])c1O` was “inactive”.
With `O=C(NCc1ccc(Cl)cc1)c1ccc2c(c1)nnn2C1CCCC1`, the Potency entry is “inactive”.
As to `CCCCc1ccc(NC(=S)N2CCCC(CO)C2)cc1` (stereo not given), the Potency entry is “inactive”.
On to `CN(CC(=O)NCc1ccncc1)S(=O)(=O)c1ccc(Br)cc1`, for which the activity, negative = inhibition is 9.67% [at 102 µM].
In the case of `Cc1ccccc1OCC(=O)Nc1c(C(=O)Nc2ccccc2F)oc2ccccc12`, the Potency entry was “inactive”.
In the case of `Cc1cc(C)c(C2C3=C(Nc4c2c(C)nn4-c2ccccn2)c2ccccc2C3=O)c(C)c1` (stereo not given), the Potency is 11.2 µM (active).
As to `CCc1ccc(N(CC(=O)NCc2cccnc2)S(=O)(=O)c2ccccc2)cc1`, the activity, negative = inhibition is 11% [at 102 µM].
As to `COc1ccc(CCNC(=O)c2ccc3c(c2)nc(C)n3-c2ccc(Br)cc2)cc1OC`, the Potency result is “inactive”.
The same measure, in the same setting: the result for `CCCCOC(=O)CSc1ncnc2sc3c(c12)CCC(C)C3` (stereo not given) reads “inactive”.
Same read-out and setting: the value for `COCc1ccc(C(=O)N2CCc3c([nH]c4ccccc34)C2c2ccccn2)s1` (stereo not given) was 31.6 µM (active); that for `CCCCC(=O)OC1=CN(Cc2ccccc2)S(=O)(=O)c2ccccc21` was “inactive”.
The same measure, in the same setting: the result for `CC(C)C(=O)Nc1oc(-c2ccccc2)cc1C#N` reads “inactive”; that for `Fc1ccc(-c2nn(-c3ccccc3Cl)c3c2cnc2ccccc23)cc1`, “inactive”.
Turning to `CCN(CC(=O)Nc1ccccc1OC)C(=O)CC1CC2CCC1C2` (stereo not given), the Potency entry is “inactive”.
Regarding `O=C(COC(=O)c1ccc(Oc2ccccc2)cc1)Nc1nnc(-c2ccccc2)o1`, the activity, negative = inhibition is 17.6% [at 12.7 µM].
As for `Cc1ccc(-n2ncc(C(=O)N(C)Cc3ccccc3)c2-n2cccc2)cc1`, the Potency result is “inactive”.
With `Cc1ccc(C)c(N2CCN(C(=O)Cn3ncn4cccc4c3=O)CC2)c1`, the Potency entry was “inactive”.
As to `Cc1sc(NC(=O)c2ccc3ncsc3c2)c(C(N)=O)c1C`, the Potency result is “inactive”.
The same measure, in the same setting: the value for `CC(Sc1sc(=S)sc1SC(C)C(=O)O)C(=O)O` (stereo not given) was 50.1 µM (active).
On the same count and under the same terms, the value for `COc1ccccc1N1CCN(CC(=O)NCCc2ccc(S(N)(=O)=O)cc2)CC1` was “inactive”.
Same read-out and setting: the value for `CCCCn1c(N)c(N(CC(C)C)C(=O)c2cccc(S(=O)(=O)N3CCN(C(C)=O)CC3)c2)c(=O)[nH]c1=O` was “inactive”; that for `COc1cc(OC)cc(C(=O)NNC(=O)CNC(=O)c2ccc(Br)o2)c1` was “inactive”; that for `CCOc1ccc(C(=O)NCCCN2CCCC2=O)cc1` was “inactive”.
On to `Cc1nc2cnc(Nc3ccccc3)nc2n(C[C@H]2CCCO2)c1=O`, for which the activity, negative = inhibition was 8.09% [at 0.501 µM].
In the case of `COc1cc(/C=N/NC(=O)c2cccnc2)ccc1OC(=O)c1cccc(Br)c1`, the Potency entry is “inactive”.
For the molecule `COc1ccc(Cc2nnc(NS(=O)(=O)Cc3ccccc3)s2)cc1`, the Potency result was “inactive”.
Take `CCOCCCNC(=O)c1c(NC(=O)Cc2coc3c(C)c(C)ccc23)sc2c1CCC2`: the Potency result was “inactive”.
As for `CCOc1ccccc1NC(=O)CSc1ncc(S(=O)(=O)c2ccc(C(C)(C)C)cc2)c(=O)[nH]1`, the Potency result was “inactive”.
Regarding `CCOc1ccc(C(=O)CCC(=O)NC2=NCCS2)cc1`, the activity, negative = inhibition was 2.24% [at 0.501 µM].
Same read-out and setting: the value for `CN(C)c1ccc(/C=C2\NC(=S)N(Cc3ccccc3)C2=O)cc1` was -14.6% [at 102 µM].
For `O=C(CCS(=O)(=O)c1cc(Br)cc2c1N(C(=O)C1CC1)CC2)Nc1ccc(C(F)(F)F)cc1`, the Potency entry was “inactive”.
On the same count and under the same terms, the value for `CNC(=O)C1CC(=O)N(c2ccc(OCC(=O)Nc3ccccc3C)cc2)C1` (stereo not given) was “inactive”; that for `CCN(Cc1ccccc1)C(=O)Cc1ccc(OC)c(S(=O)(=O)N2CCOCC2)c1` was “inactive”.
Turning to `O=C(CSc1nnc(-c2ccco2)n1Cc1ccccc1)NC(=O)NCc1ccco1`, the Potency result was “inactive”.
The same measure, in the same setting: the result for `Cc1nnc(SCc2cc(=O)c3cc(F)ccc3[nH]2)n1C` reads “inactive”; that for `N#CCC(=O)NC(=O)NCC1CC1`, 39.8 µM (active); that for `Nc1nc(Nc2ccccc2)nc(NCCO)c1[N+](=O)[O-]`, “inactive”.
For `CCOC(=O)Cc1csc(SCC(=O)Nc2ccc(C)cc2F)n1`, the activity, negative = inhibition was 25.5% [at 102 µM].
Consider `COc1cccc(C2c3[nH]c4ccccc4c3CCN2Cc2cccc(C)n2)c1` (stereo not given), for which the Potency is 44.7 µM (active).
Still for that read-out and setting: the value for `CCC(=O)N1CCc2cc(S(=O)(=O)NC(Cc3ccccc3)C(=O)NCc3ccc(C)cc3)ccc21` (stereo not given) was “inactive”; that for `COC(=O)c1cccc(-n2[nH]nnc2=S)c1` was 8.91 µM (active); that for `Oc1c(C=Nc2cccc3nsnc23)ccc2ccccc12` was 2.24 µM (active).
With `Cc1cc(C)n(S(=O)(=O)c2cccc([N+](=O)[O-])c2)n1`, the Potency entry is “inactive”.
As for `CCN(CC)S(=O)(=O)c1ccc2[nH]c(=O)cc(C(=O)N(C)C3CCS(=O)(=O)C3)c2c1` (stereo not given), the Potency entry is “inactive”.
Regarding `Cc1ccc(CNC(=O)CCc2c(C)nn(-c3ccc(N4CCCC4)nn3)c2C)cc1`, the Potency result was “inactive”.
On to `O=S(=O)(Nc1ccc2nc(-c3ccco3)[nH]c2c1)c1ccccc1`, for which the Potency was 31.6 µM (active).
Consider `Cc1cnc(C(=O)N2CCCC(C(=O)c3ccc(C(F)(F)F)cc3)C2)cn1` (stereo not given), for which the Potency is 22.4 µM (active).
Regarding `NC(=O)CSc1nc2c(oc3ccccc32)c(=O)n1Cc1ccccc1`, the Potency entry is “inactive”.
As to `CCOC(=O)c1sc(NC(=O)/C=C/c2ccc(C(C)C)cc2)c(C(=O)OCC)c1C`, the Potency entry was “inactive”.
For the molecule `Cc1ccc(S(=O)(=O)NCC(=O)Nc2ccc3c(c2)OCCO3)cc1`, the Potency result was “inactive”.
As for `CCO/C=C1\C(=O)N(c2ccc(OCC)cc2)C(=O)c2ccccc21`, the Potency was 31.6 µM (active).
As to `CCN(CC)CCNS(=O)(=O)c1ccc(/C=C/C(=O)O)cc1`, the Potency was 39.8 µM (active).
`COc1ccc2cc(S(=O)(=O)Nc3ccccn3)ccc2c1`: the activity, negative = inhibition is -6.57% [at 102 µM].
On to `O=c1cc(COc2cccc(C(F)(F)F)c2)nc2sc3c(n12)CCCC3`, for which the Potency result is “inactive”.
`O=C(Nc1ccccc1C(=O)N1CCOCC1)c1ccc(Cl)cc1`: the activity, negative = inhibition was -23.7% [at 102 µM].
As for `CC(C)(C)c1cc(=O)n2c(nc3ccccc32)[nH]1`, the Potency result was “inactive”.
The same measure, in the same setting: the value for `COC(=O)c1ccccc1NC(=O)CSc1ccccn1` was “inactive”; that for `Cc1ccsc1/C=N/n1c(=S)[nH]nc(C)c1=O` was “inactive”; that for `O=C(c1cn(-c2ccccc2)nc1-c1cccnc1)N1CCCCC1` was “inactive”.
As to `CC1(C)CC(=O)c2cnc3nc4ccccc4n3c2C1`, the Potency is 17.8 µM (active).
As to `O=C1CSC(=S)N1/N=C/c1ccc(O)c([N+](=O)[O-])c1`, the Potency was 14.1 µM (active).
For `O=C(CN1C(=O)COc2ccc(Cl)cc21)Nc1ccc(N2CCOCC2)cc1`, the Potency result is “inactive”.
With `OCCNc1nc(Nc2ccc(Cl)c(Cl)c2)nc2ccccc12`, the Potency was 50.1 µM (active).
Same read-out and setting: the result for `CC(OC(=O)CNC(=O)c1ccco1)C(=O)Nc1ccc(Cl)cn1` (stereo not given) reads “inactive”.
Regarding `Cc1cc(/C=C2/SC(=O)N(CC(=O)OC(C)C)C2=O)c(C)n1C`, the activity, negative = inhibition was 19.4% [at 12.7 µM].
Take `COc1ccc(C2CC(=O)NC(=O)C2)cc1`: the Potency entry was “inactive”.
In the case of `O=C(COC(=O)c1ccccc1)Nc1cccc(S(=O)(=O)N2CCOCC2)c1`, the activity, negative = inhibition is 2.49% [at 102 µM].
As for `CCN(CC)CCOCCOc1ccc(Cl)c2ccccc12`, the Potency result was “inactive”.
On to `CCOC(=O)C1=C(CN2CCCCCC2)NC(=O)NC1c1cccc([N+](=O)[O-])c1` (stereo not given), for which the activity, negative = inhibition was -40.2% [at 102 µM].
`O=C(O)CCC(=O)NCc1ccc2[nH]c3c(c2c1)CCCC3`: the Potency was 50.1 µM (active).
Still for that read-out and setting: the result for `Cc1ccc(CNC(=O)CSc2c(C)cnc3c2c(=O)n(C)c(=O)n3C)cc1` reads “inactive”.
Turning to `OCC(CO)NC1C[C@](O)(CO)[C@@H](O)[C@H](O)[C@H]1O` (stereo not given in full), the Potency entry is “inactive”.
Consider `CCc1ccc(N(CC)C(=O)CCn2cnc3onc(-c4ccc(F)cc4)c3c2=O)cc1`, for which the Potency entry was “inactive”.
For the molecule `Cc1ccc(S(=O)(=O)N2CCC(C(=O)NCC3CCCO3)CC2)cc1` (stereo not given), the Potency entry is “inactive”.
As to `COc1ccc(CCNc2nc3c(-c4cccc(F)c4)nnn3c3ccccc23)cc1OC`, the Potency result is “inactive”.
With `COc1cccc(C(=O)OCc2cc(=O)oc3c(C)c(C)ccc23)c1OC`, the Potency result is “inactive”.
As to `O=C(O)C(c1ccccc1)N1C(=O)/C(=C\c2ccc(-c3cccc(Cl)c3)o2)SC1=S` (stereo not given), the Potency is 39.8 µM (active).
For `COc1cc2c(C(=O)N(C)c3cc(Cl)ccc3OC)cn(C)c(=O)c2cc1OC`, the activity, negative = inhibition was 23.4% [at 102 µM].
As for `CCOCCCNC(=S)Nc1ccc2nc(N3CCN(CC)CC3)cc(C)c2c1`, the Potency was 31.6 µM (active).
Regarding `Cc1cccc(NC(=O)C2CCCN2S(=O)(=O)c2cccc3nsnc23)c1C` (stereo not given), the Potency entry is “inactive”.
As for `COc1cccc(/C=N/Nc2ccc(Cl)nn2)c1`, the Potency entry is “inactive”.
The same measure, in the same setting: the value for `O=C(Nc1ccccc1Cl)N1CCC(CN2CCCCC2)CC1` was “inactive”.
Turning to `Cc1cccc(-n2cc(CN3CCN(C(=O)c4ncn[nH]4)CC3)c(-c3cccc(F)c3)n2)c1`, the activity, negative = inhibition was -37.2% [at 102 µM].
Consider `CCCCn1c(N)c(N(CC(C)C)C(=O)CSc2ccc([N+](=O)[O-])cc2)c(=O)[nH]c1=O`, for which the Potency is 50.1 µM (active).
Consider `CN=C1S/C(=C\c2ccc(Sc3ccc(Cl)cc3)o2)C(=O)N1C`, for which the Potency entry was “inactive”.
